Test results as given in the supplement of paper PMC8728848.
This is one part of a sample in which the strongest signals are shown more often than they occur.

system: Neu5Ac(a2-3)[Neu5Ac(a2-6)]GalNAc; test: glycan array binding signal (z-score within array); higher = stronger binding; conditions: glycan notation: IUPAC condensed, linker removed
Outline: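 Columns mapping to the same glycan were averaged after glycan names were converted to IUPAC-condensed notation. The data come from 3228 arrays in the Consortium for Functional Glycomics database, limited to those with an available protein sequence. Binding is reported as a within-array Z-score averaged across arrays of one protein sequence and across linkers.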

Chain of wLAT-1A (Homo sapiens), Q01650 (Q01650 whole entry): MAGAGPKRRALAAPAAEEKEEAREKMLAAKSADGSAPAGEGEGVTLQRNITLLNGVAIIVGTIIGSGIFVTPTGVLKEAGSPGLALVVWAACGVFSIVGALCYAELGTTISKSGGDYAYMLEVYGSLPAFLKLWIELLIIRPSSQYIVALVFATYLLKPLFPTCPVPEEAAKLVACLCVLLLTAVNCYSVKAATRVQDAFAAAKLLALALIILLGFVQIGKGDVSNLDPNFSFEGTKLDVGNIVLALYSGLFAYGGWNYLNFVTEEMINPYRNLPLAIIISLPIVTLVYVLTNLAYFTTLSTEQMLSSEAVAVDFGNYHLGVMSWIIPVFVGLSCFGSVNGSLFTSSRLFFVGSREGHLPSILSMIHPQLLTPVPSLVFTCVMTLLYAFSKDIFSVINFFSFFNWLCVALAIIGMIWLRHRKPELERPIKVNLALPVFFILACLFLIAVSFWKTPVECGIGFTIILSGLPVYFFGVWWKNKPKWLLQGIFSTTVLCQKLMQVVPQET
Chain of 6RG (Lolium perenne), B9U140 (B9U140 entry or part of it): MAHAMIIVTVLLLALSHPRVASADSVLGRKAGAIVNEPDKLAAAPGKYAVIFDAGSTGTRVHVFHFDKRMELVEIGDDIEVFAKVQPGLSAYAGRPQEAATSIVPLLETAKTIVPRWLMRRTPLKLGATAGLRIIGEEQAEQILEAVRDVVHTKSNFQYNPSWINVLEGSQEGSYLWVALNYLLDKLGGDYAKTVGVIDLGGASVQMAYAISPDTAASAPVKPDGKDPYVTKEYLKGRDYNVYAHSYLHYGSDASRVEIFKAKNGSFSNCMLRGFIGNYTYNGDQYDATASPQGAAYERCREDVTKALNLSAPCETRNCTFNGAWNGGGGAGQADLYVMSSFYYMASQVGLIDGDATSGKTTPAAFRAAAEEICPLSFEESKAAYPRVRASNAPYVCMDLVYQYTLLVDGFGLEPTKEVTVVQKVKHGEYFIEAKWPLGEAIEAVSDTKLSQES
Chain of 6RG (Lolium perenne) (chain, as listed by the source): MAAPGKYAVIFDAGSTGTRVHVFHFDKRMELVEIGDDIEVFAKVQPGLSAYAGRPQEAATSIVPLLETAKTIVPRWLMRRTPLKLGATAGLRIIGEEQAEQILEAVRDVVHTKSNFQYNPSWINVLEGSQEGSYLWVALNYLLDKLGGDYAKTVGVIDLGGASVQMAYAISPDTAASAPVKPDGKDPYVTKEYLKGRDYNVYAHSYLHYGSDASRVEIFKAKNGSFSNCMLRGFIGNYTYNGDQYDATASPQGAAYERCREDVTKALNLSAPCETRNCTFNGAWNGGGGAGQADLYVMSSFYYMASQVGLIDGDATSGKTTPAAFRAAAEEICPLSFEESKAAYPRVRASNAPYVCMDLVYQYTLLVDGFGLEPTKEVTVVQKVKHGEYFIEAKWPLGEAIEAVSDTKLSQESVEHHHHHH

| Substance | glycan array binding signal (z-score) |
| --- | --- |
| wLAT-1A (Homo sapiens), Q01650 | 0.503 |
| 6RG (Lolium perenne) | -0.349 |
| 6RG (Lolium perenne), B9U140 | -0.334 |
